Assay results: PubChem BioAssay (NCATS)
Values without a mark were called inactive. Inconclusive results are not listed. A call without a number means that no potency is given here. The source made the active and inactive calls. Calls come from the whole dose curve; as a rule, active = well fitted curve in the direction sought with a large enough effect; inconclusive = small, poorly fitted or top-dose-only effect, or another doubt; inactive = no such curve, though single readings can be large; an effect the other way counts as inactive or inconclusive.

Experiments:
[1] = biological target: Glutathione peroxidase 1 (Homo sapiens) (UniProt P07203); experiment: Primary qHTS Assay for Inhibitors of Recombinant Selenoprotein Glutathione Peroxidase 1 (GPX1) (AID 1845191); note: nearly all actives have a fitted effect of over 65% in size
How it was run: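 GR-coupled readout: NADPH consumption tracked by fluorescence, ex 340/em 450 nm, at t=0 and after 15 min at RT. Final mix 10 nM GPX1, 1 mM GSH, 0.5 mM CHP, 0.5 mM NADPH, 100 nM GR, 0.01% BSA, following 30 min enzyme–compound preincubation.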

[2] = biological target: Phospholipid hydroperoxide glutathione peroxidase GPX4 (Homo sapiens) (UniProt P36969); experiment: Primary qHTS Assay for Inhibitors of Recombinant Selenoprotein Glutathione Peroxidase 4 (GPX4) (AID 1845192); note: nearly all actives have a fitted effect of over 65% in size
How it was run: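 Steps: GPX4 plus compound, 30 min RT; add GR/GSH/NADPH master mix; start with cumene hydroperoxide; read 340/450 nm fluorescence at 0 and 15 min. Finals were 200 nM GPX4, 1 mM GSH, 0.5 mM CHP, 0.5 mM NADPH, 100 nM GR.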

[3] = biological target: Luciferin 4-monooxygenase (Photinus pyralis) (UniProt P08659); experiment: Primary firefly luciferase (FLuc) qHTS assay for identification of artifact compounds. (AID 1845220); note: nearly all actives have a fitted effect of over 60% in size
How it was run: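 D-luciferin and ATP (10 uM each, final) in Tris acetate buffer pH 7.6 were incubated with compounds for 15 min at room temperature. The reaction was started with 10 nM Photinus pyralis luciferase and luminescence read after 5 min. Percent inhibition was fitted to a 4-parameter Hill equation.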

[4] = tested on: Nanoluciferase (engineered Oplophorus gracilirostris luciferase); experiment: Primary Nanoluciferase (NLuc) qHTS assay for identification of artifact compounds. (AID 1845222); note: series mostly up to about 54 µM
How it was run: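 Diluted conditioned medium from NLuc-expressing S16 cells treated with compounds for 15 min at room temperature, then Nano-Glo substrate added; luminescence read after 5 min. Percent inhibition versus no-enzyme and DMSO controls fitted to 4-parameter Hill equation.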

[5] = Primary redox qHTS assay for identification of artifact compounds. (AID 1845223)
How it was run: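 Redox-cycling detection via DTT (250 uM final) oxidation coupled to Amplex Red (25 uM)/HRP (250 mU/mL) in HBSS. 15 min preincubation plus 30 min after DTT, room temperature. Ex/Em 525/598 nm; 4-parameter Hill fit against DMSO and 10 uM DA3003.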

[6] = Primary fluorescence-based thiol-reactive (MSTI) qHTS assay for identification of artifact compounds. (AID 1845221); note: nearly all actives have a fitted effect of over 65% in size; note: potency is the fitted concentration of half-maximal effect;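 for activity change, negative = thiol reactive: series mostly up to about 54 µM; thiol-reactive compounds lower the probe fluorescence signal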
How it was run: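 Thiol-reactive compounds detected by quenching of 4 uM MSTI fluorescence (525/598 nm) after 1 h room-temperature dark incubation in PBS pH 7.4, 2% DMSO. qHTS titration; percent inhibition Hill-fitted against Acetyl-MSTI/MSTI controls.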

Phospholipid hydroperoxide glutathione peroxidase GPX4 (Homo sapiens), sequence (P36969 whole entry, looked up): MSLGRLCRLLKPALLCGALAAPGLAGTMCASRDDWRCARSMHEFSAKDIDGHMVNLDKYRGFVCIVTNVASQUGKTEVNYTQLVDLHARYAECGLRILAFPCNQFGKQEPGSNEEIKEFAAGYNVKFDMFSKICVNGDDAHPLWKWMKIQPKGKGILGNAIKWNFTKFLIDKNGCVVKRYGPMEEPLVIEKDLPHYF
Glutathione peroxidase 1 (Homo sapiens), sequence (P07203 whole entry, looked up): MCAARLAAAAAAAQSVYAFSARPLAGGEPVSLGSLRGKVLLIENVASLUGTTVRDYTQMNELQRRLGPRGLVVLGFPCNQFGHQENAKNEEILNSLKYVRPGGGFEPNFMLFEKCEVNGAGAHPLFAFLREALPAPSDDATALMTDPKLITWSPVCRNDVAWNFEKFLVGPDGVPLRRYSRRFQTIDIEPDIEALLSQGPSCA

With `COc1ccc2c(c1)N1C(=O)C[C@@]34C=CC[N@+]5([O-])CC[C@H]2[C@H](CC3)[C@@]145` the Potency [1] was “inactive”, the Potency [2] was “inactive” and the Potency [3] was “inactive”. The Potency [4] was “inactive” and the Potency [5] was “inactive”.
In the case of `N[C@@H](CC(=O)Nc1ccc(Oc2cc(F)c(F)cc2Br)cc1)C(=O)O`, the Potency [1] is reported as “inactive”, the Potency [2] is reported as “inactive” and the Potency [3] is reported as “inactive”. The Potency [4] was “inactive” and the Potency [5] was “inactive”.
With `COC(=O)C1=CO[C@@H](O[C@@H]2O[C@H](CO)[C@@H](O)[C@H](O)[C@H]2O)[C@@H]2[C@@H](C(=O)O)CC[C@H]12` the Potency [1] was “inactive”, the Potency [2] was “inactive” and the Potency [3] was “inactive”. For the same compound, the Potency [4] was “inactive” and the Potency [5] was “inactive”.
With `C[C@H]1CC[C@H]2[C@@H](C=C[C@@](C)(O)[C@]2(C)C(=O)CCO)C1` the Potency [1] was “inactive”, the Potency [2] was “inactive” and the Potency [3] was “inactive”. For the same compound, the Potency [4] was “inactive” and the Potency [5] was “inactive”.
With `COC(=O)C1(O)C(OC(C)=O)CCC2C3(CC(c4ccoc4)OC3=O)C(C)=CCC21C(=O)OC` (stereo not drawn) the Potency [1] was “inactive”, the Potency [2] was “inactive” and the Potency [3] was “inactive”. For the same compound, the Potency [4] was “inactive” and the Potency [5] was “inactive”.
In the case of `CS(=O)(=O)c1ccccc1N1CCN(c2nc3c(c(=O)[nH]2)CSCC3)CC1`, the Potency [1] is reported as “inactive”, the Potency [2] is reported as “inactive” and the Potency [3] is reported as “inactive”. The Potency [4] was “inactive” and the Potency [5] was “inactive”.
In the case of `COc1cc(/C=C/C(=O)OC[C@H]2O[C@@H](OC3OC=C(C(=O)O)C4C(O)CC(C)(O)C34)[C@H](O)[C@@H](O)[C@@H]2O)cc(OC)c1O` (stereo partly drawn), the Potency [1] is reported as “inactive”, the Potency [2] is reported as “inactive” and the Potency [3] is reported as “inactive”. For the same compound, the Potency [4] was “inactive” and the Potency [5] was “inactive”.
In the case of `OC[C@H]1O[C@@H](OCc2ccccc2)[C@H](O[C@@H]2OC[C@@H](O)[C@H](O)[C@H]2O)[C@@H](O)[C@@H]1O`, the Potency [1] is reported as “inactive”, the Potency [2] is reported as “inactive” and the Potency [3] is reported as “inactive”. The Potency [4] was “inactive” and the Potency [5] was “inactive”.
For `Cc1c(C)c(NCC(=O)N(C)C2CCN(Cc3ccc(C(N)=O)cc3)CC2)c(C)c(C)c1N`, the Potency [1] was “inactive”, the Potency [2] was “inactive” and the Potency [3] was “inactive”. For the same compound, the Potency [4] was “inactive” and the Potency [5] was “inactive”.
For `C=C(C(=O)OC)[C@]12O[C@@](C)(CC[C@@]3(O)/C(=C\C)C(=O)O[C@]3(C)C[C@@H]1OC(=O)C(CO)CN1CCCC1C(=O)O)CC2=O` (stereo partly drawn), the Potency [1] was “inactive”, the Potency [2] was “inactive” and the Potency [3] was “inactive”. For the same compound, the Potency [4] was “inactive” and the Potency [5] was “inactive”.
In the case of `CC1=C(C(=O)OC2OC(COC3OC(CO)C(O)C(O)C3O)C(O)C(O)C2O)C(C)(C)CCC1` (stereo not drawn), the Potency [1] is reported as “inactive”, the Potency [2] is reported as “inactive” and the Potency [3] is reported as “inactive”. For the same compound, the Potency [4] was “inactive” and the Potency [5] was “inactive”.
With `CC(C)(O)C1OC1C1=CC(=O)C2(C)OC2C1O` (stereo not drawn) the Potency [1] was “inactive”, the Potency [2] was “inactive” and the Potency [3] was “inactive”. The Potency [4] was “inactive” and the Potency [5] was “inactive”.
For `NC1Nc2ccccc2C1(N)CC1NC(=O)C(Cc2ccccc2)NC(=O)C(Cc2ccccc2)NC1=O` (stereo not drawn), the Potency [1] was “inactive”, the Potency [2] was “inactive” and the Potency [3] was “inactive”. For the same compound, the Potency [4] was “inactive” and the Potency [5] was “inactive”.
In the case of `CC(=O)c1ccc(O[C@@H]2OC[C@@H](O)[C@H](O)[C@H]2O[C@]2(CO)O[C@H](CO)[C@@H](O)[C@@H]2O)c(O)c1`, the Potency [1] is reported as “inactive”, the Potency [2] is reported as “inactive” and the Potency [3] is reported as “inactive”. For the same compound, the Potency [4] was “inactive” and the Potency [5] was “inactive”.
With `C=C[C@H]1[C@H](O[C@@H]2O[C@H](CO)[C@@H](O)[C@H](OC(=O)/C=C/c3ccc(O)c(OC)c3)[C@H]2O)OC=C2C(=O)OCC[C@]21O` the Potency [1] was “inactive”, the Potency [2] was “inactive” and the Potency [3] was “inactive”. For the same compound, the Potency [4] was “inactive” and the Potency [5] was “inactive”.
For `COC(=O)c1ccc(OC)cc1O[C@@H]1O[C@H](CO[C@@H]2OC[C@@H](O)[C@H](O)[C@H]2O)[C@@H](O)[C@H](O)[C@H]1O`, the Potency [1] was “inactive”, the Potency [2] was “inactive” and the Potency [3] was “inactive”. For the same compound, the Potency [4] was “inactive” and the Potency [5] was “inactive”.
In the case of `CC(NC(=O)CC(=O)O)C(=O)Nc1ccccc1C(N)=O` (stereo not drawn), the Potency [1] is reported as “inactive”, the Potency [2] is reported as “inactive” and the Potency [3] is reported as “inactive”. For the same compound, the Potency [4] was “inactive” and the Potency [5] was “inactive”.
With `COc1cc(C(O)C2COC(c3ccc(OC4OC(CO)C(O)C(O)C4O)c(OC)c3)C2CO)ccc1O` (stereo not drawn) the Potency [1] was “inactive”, the Potency [2] was “inactive” and the Potency [3] was “inactive”. The Potency [4] was “inactive” and the Potency [5] was “inactive”.
In the case of `COC1OC(=O)C2=C1C1(C)CCCC(C)(C)C1CC2O` (stereo not drawn), the Potency [1] is reported as “inactive”, the Potency [2] is reported as “inactive” and the Potency [3] is reported as “inactive”. For the same compound, the Potency [4] was “inactive” and the Potency [5] was “inactive”.
In the case of `CC1(C)CC[C@]2(C(=O)O[C@@H]3O[C@H](CO)[C@@H](O)[C@H](O)[C@H]3O)CC[C@]3(C)C(=CCC4[C@@]5(C)CC[C@H](O[C@@H]6O[C@H](C(=O)O)[C@@H](O)[C@H](O)[C@H]6OC6OC(CO)C(O)C(O)C6O)C(C)(C)C5CC[C@]43C)[C@@H]2C1` (stereo partly drawn), the Potency [1] is reported as “inactive”, the Potency [2] is reported as “inactive” and the activity change, negative = thiol reactive [6] is reported as 43.7% [at 11.5 µM]. The activity, negative = inhibition [4] was 0.31% [at 11.6 µM].
In the case of `CC1OC(OC2C(OC(=O)[C@]34CCC(C)(C)C[C@H]3C3=CCC5[C@@]6(C)CC[C@H](OC7OC(C(=O)O)C(O)C(O)C7O)C(C)(C)C6CC[C@@]5(C)[C@]3(C)CC4O)OC(CO)C2O)C(O)C(O)C1OC1OCC(O)C(O)C1O` (stereo partly drawn), the Potency [1] is reported as “inactive”, the Potency [2] is reported as “inactive” and the activity change, negative = thiol reactive [6] is reported as 111% [at 11.5 µM]. The activity, negative = inhibition [4] was 0% [at 11.6 µM].
For `COC(=O)[C@@H](NC(=O)[C@H](CC(C)C)NC(=O)N(Cc1ccccc1)C[C@@H](O)[C@H](Cc1ccccc1)NC(=O)OC(C)(C)C)C(C)C`, the Potency [1] was “inactive”, the Potency [2] was “inactive” and the outcome [3] was “inactive [at 11.6 µM]”. It also gave an activity, negative = inhibition [4] of -4.83% [at 11.6 µM] and a redox activity (% of DA3003) [5] of 19.1% [at 11.5 µM].
In the case of `O=C(/C=C/c1ccc(O)c(O)c1)O[C@H]1[C@H](OC2CCCCC2O)O[C@H](CO)[C@@H](O)[C@@H]1O` (stereo partly drawn), the Potency [1] is reported as “inactive”, the Potency [2] is reported as “inactive” and the Potency [6] is reported as 2.07 µM (active). The Potency [4] was “inactive” and the Potency [5] was “inactive”.
